# Data published in PubChem BioAssay AID1467 (National Center for Advancing Translational Sciences (NCATS), 2008).
# Out of some 230,000 compounds screened, fewer than 10 were called active. Calls come from the whole dose curve; as a rule, active = well fitted curve in the direction sought with a large enough effect; inconclusive = small, poorly fitted or top-dose-only effect, or effect the other way, or another doubt; inactive = no such curve, though single readings can be large or run the other way. These entries were drawn from the full list.
# Molecular target: Alpha-galactosidase A (Homo sapiens) (UniProt P06280)
# Test: qHTS Assay for Inhibitors of Human alpha-Galactosidase at pH 4.5.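 Note: 0% = full activity with enzyme and -100% = basal without enzyme.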
# Details: purified enzyme, 4-MU-alpha-Gal fluorescence; series mostly up to 105 µM; activity change, negative = inhibition: at the top concentration
# Description: NIH Chemical Genomics Center [NCGC]
# NIH Molecular Libraries Probe Production centers Network [MLPCN]
# Assay Submitter (PI): Wei Zheng
# Alpha-galactosidase is a homodimeric glycoprotein that hydrolyzes the terminal alpha-galactosyl moieties from glycolipids and glycoproteins. Deficiency of this enzyme results in Fabry Disease with progressive accumulation of globotriaosylceramide and other glycosphingolipids in vascular endothelial cells that causes renal failure, myocardial infarction and stroke, and premature death in patients. It has been reported that the improper folding and trafficking of alpha-galactosidase resulting from the genetic mutations may account for a significant numbers of Fabry patients. […] We optimized this alpha-galactosidase assay in 1536-well plate format for identifying the novel small molecule inhibitors with the structures other than the sugar analogs in order to develop the new pharmacological chaperones. Although this assay has the same protocol as PubChem AID 992, this is a separate project and, therefore, is published as a separate assay
# NCGC Assay Protocol Summary:
# This is a fluorogenic enzyme assay with 4-Methylumbelliferyl alpha-D-galactopyranoside as the substrate and human […] as the enzyme preparation. Upon the hydrolysis of this fluorogenic substrate, the resulting product, […]. 4-Methyllumbelliferone, can be excited at 365 nm and emits at 440 nm. This fluorescence which can be detected by a standard fluorescence plate reader. Data were normalized to the controls for basal activity (without enzyme) and 100% activity (with enzyme). In the AC50 values were determined from concentration-response data modeled with the standard Hill equation.
# Assay buffer: 50 mM citric acid (titrated with potassium phosphate to pH 4.5), 0.005% Tween-20, pH 4.5. (pH 4.5 is an optimal condition for this enzyme assay)
# 1536-well assay protocol for the human alpha-galactosidase:
# (1) Add 2 ul/well of enzyme (12 nM final)
# (2) Add 23 nL compounds in DMSO solution. The final titration was 0.7 nM to 77 uM.
# (3) Add 1 ul of substrate (400 uM final)
# (4) Incubate at room temperature for 20 min.
# (5) Add 2 ul stop solution (1M NaOH and 1M Glycine mixture, pH 10)
# (6) Detect the assay plate in a ViewLux plate reader (PerkinElmer) with Ex=365 nm and Em=440nm.
# Keywords: MLSMR, MLPCN, NIH Roadmap, qHTS, NCGC, : Alpha-galactosidase, Fabry Disease, pharmacological chaperone, chaperone therapy
# Alpha-galactosidase A (Homo sapiens), sequence (P06280 whole entry, looked up): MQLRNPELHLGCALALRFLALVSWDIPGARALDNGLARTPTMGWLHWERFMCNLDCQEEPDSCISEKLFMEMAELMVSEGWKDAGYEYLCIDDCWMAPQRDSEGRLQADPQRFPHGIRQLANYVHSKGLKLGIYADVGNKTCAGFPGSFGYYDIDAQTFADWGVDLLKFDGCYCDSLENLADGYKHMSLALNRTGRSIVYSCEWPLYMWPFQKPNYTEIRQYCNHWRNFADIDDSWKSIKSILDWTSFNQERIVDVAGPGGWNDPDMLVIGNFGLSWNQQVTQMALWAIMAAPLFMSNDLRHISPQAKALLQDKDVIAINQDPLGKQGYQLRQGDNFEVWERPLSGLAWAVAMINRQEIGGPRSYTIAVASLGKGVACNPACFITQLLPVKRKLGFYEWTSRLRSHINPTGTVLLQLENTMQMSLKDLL
row,Structure (SMILES),"activity change, negative = inhibition"
1,C=CC(C1=CC(=O)C=CC1=O)c1ccc(O)cc1 (centres undefined),-1.94% (inactive)
2,Cc1nc(NC(=O)C2CCCCC2)sc1C,-1.19% (inactive)
3,c1ccc(CN=C2Nc3ccccc3CS2)nc1,-4.37% (inactive)
4,O=C(CSc1nnc(-c2ccncc2)n1-c1ccc(Cl)cc1)Nc1ccc(C(=O)O)cc1,1.75% (inactive)
5,C[C@H]1Cc2c(-c3ccccc3)nc3c(c2CO1)CN(C(=O)C1CC1)CC3,3.68% (inactive)
6,O=c1c2c(nc3cc(-c4cccc(Cl)c4)[nH]n13)CCCC2,-11.9% (inactive)
7,CC(C)C1=CC2=CC[C@H]3[C@](C)(C(=O)O)CCC[C@]3(C)C2CC1 (some centres undefined),-16.7% (inactive)
8,COc1ccc(CCNC2=CC(=O)CC(C)(C)C2)cc1,-1.74% (inactive)
9,O=C(CC(=O)N/N=C\c1cccc(Cl)c1Cl)NCc1ccccc1,-2.61% (inactive)
10,COc1cc(NC(=O)c2cncc(-c3ccc(C#N)cc3)c2)cc(C(=O)Nc2cccc(C(F)(F)F)c2)c1,-3.74% (inactive)
11,COc1cccc(-c2cc(=O)c3cc(NC(=O)c4ccc(C)cc4)ccc3[nH]2)c1,2.12% (inactive)
12,Cc1nc(-c2ccc(Cl)cc2)sc1C1(C)CC(c2ccccc2F)=NO1 (centres undefined),-4.79% (inactive)
13,COc1ccc(/C=C2\NC(=O)[C@@H]3Cc4ccccc4CN3C2=O)cc1,-9.91% (inactive)
14,CC(C)Cc1nc(Nc2ccc(S(=O)(=O)N3CCCC3)cc2)c2nnn(Cc3ccccc3)c2n1,2.63% (inactive)
15,NC(=O)COc1ccc(C23CC4CC(CC(C4)C2)C3)cc1,0.403% (inactive)
16,COc1ccc(OC)c(S(=O)(=O)Nc2cccc(-c3ccc4nncn4n3)c2)c1,-22.2% (inactive)
17,COC(=O)C1=C(C(=O)OC)C(c2cc([N+](=O)[O-])ccc2O)c2sc(=O)[nH]c2S1 (centres undefined),-3.48% (inactive)
18,CCCCNS(=O)(=O)c1ccc2nc(SCC(=O)Nc3cc(C)cc(C)c3)[nH]c2c1,-4.8% (inactive)
19,CCOC(=O)C1=C(C)c2ccccc2OC1C(=O)OCC (centres undefined),-3.65% (inactive)
20,O=C(COc1cc(Cl)c(Cl)cc1Cl)NC(=O)NC1CCCC1,-0.202% (inactive)
21,COc1ccc(-c2c(C)cc3oc(=O)cc(-c4ccccc4)c3c2C)cc1C=O,-16.8% (inactive)
22,CCCCCCCCCCCCN1C(=O)CSC1c1cccnc1 (centres undefined),-8.5% (inactive)

row,Structure (SMILES),"activity change, negative = inhibition"
1,C=C(C(C)=O)C(O)c1ccc([N+](=O)[O-])cc1 (centres undefined),-0.319% (inactive)
2,C=CCOC(=O)NC(c1ccc(F)c(F)c1)C(C(=O)COC)C(=O)OC (centres undefined),inactive
3,COc1ccc(-c2nc3c(c4c2C[C@H](c2ccccc2)OC4)CN(C(=O)c2cccnc2)CC3)c(C)c1,-5.59% (inactive)
4,COC(=O)C1(C(C)=O)CC2=CC[C@H]3C(=O)N(c4ccccc4)C(=O)[C@H]3[C@@H]2Cc2ccccc2[C@@H]1C[N+](=O)[O-] (some centres undefined),inactive
5,Cc1cccc(-c2nc3ccccc3c(=O)n2NC(=O)Cc2ccc(Cl)cc2)c1,4.61% (inactive)
6,O=C(NCc1ccco1)O[C@@H]1C(=O)c2cc(Br)ccc2O[C@H]1c1ccc2c(c1)OCO2,-4.29% (inactive)
7,O=C(O)CC(Cc1ccccc1)C(=O)Nc1ccc([N+](=O)[O-])cc1 (centres undefined),-7.27% (inactive)
8,OC[C@H]1O[C@@H](n2cnc3c(N[C@H]4CC5CCC4C5)ncnc32)[C@H](O)[C@@H]1O (some centres undefined),-5.15% (inactive)
9,COc1cccc([C@@H]2Oc3ccc(Br)cc3C(=O)[C@H]2OC(=O)NCCc2ccc(OC)c(OC)c2)c1,-5.8% (inactive)
10,CCOC(=O)C1C/C(=C\C(C)=O)c2cccc(C(F)(F)F)c2O1 (centres undefined),-13.6% (inactive)
11,C/C(Nc1ccc2oc(=O)ccc2c1)=C1/C(=O)CC2[C@@H]1C2(C)C (some centres undefined),-2.21% (inactive)
12,O=C(NNC(=S)NC1CC2CCC1C2)c1ccc(Cl)cc1 (centres undefined),-13.7% (inactive)
13,COc1cc(NC(=O)c2ccc3c(c2)OCO3)ccc1NC(=O)c1cccs1,6.42% (inactive)
14,CC(=O)Nc1ccc(NC(=O)CSc2ncnc3c2cnn3Cc2ccccc2)cc1,-11.5% (inactive)
15,C=C1c2cccc(OC)c2O[C@H](C(=O)OCC)[C@@H]1CCCCCC,-12.3% (inactive)
16,C=CCn1c2ccccc2c2nnc(SCc3[nH]c(=O)[nH]c3C(=O)CCCCC(=O)OCC)nc21,6.4% (inactive)
17,O=C(COC(=O)CNC(=O)c1ccccc1F)NCC(F)(F)F,2.03% (inactive)
18,COC(=O)C1=C(C(=O)OC)[C@@H]2N(C)c3ccccc3[C@@]23C[C@@H](C(=O)OC)N(S(=O)(=O)c2ccc(Br)cc2)C3=N1,-2.66% (inactive)
19,O=C(NCCCN1CCOCC1)c1cc2c(s1)CCC2,-4.48% (inactive)
20,CCOc1ccc(C2NC(=S)NC3=C2CCc2ccccc23)cc1 (centres undefined),-7.19% (inactive)
21,COc1cc(OC)c2c(-c3cccc(-c4cccc(N)c4)c3)cc(=O)oc2c1,-6.01% (inactive)
22,Cc1ccc(NC(=O)O[C@@H]2C(=O)c3cc(Br)ccc3O[C@H]2c2ccc3c(c2)OCO3)cc1Br,-0.736% (inactive)

row,Structure (SMILES),"activity change, negative = inhibition"
1,CC1=C(C)CC(C(=O)NNC(=O)c2ccccc2O)C(C(=O)O)C1 (centres undefined),8.41% (inactive)
2,O=S(=O)(Cc1noc(-c2ccc(OC(F)(F)F)cc2)n1)c1ccc(F)cc1,-3.61% (inactive)
3,COc1cc(CNCCN(C)C)ccc1OCc1c(F)cccc1Cl,7.26% (inactive)
4,Clc1ccc(-c2csc(-c3ccncc3)n2)cc1,0.359% (inactive)
5,CCOc1cc(N2CCOCC2)c(OCC)cc1NC(=O)c1ccc(C)s1,3.82% (inactive)
6,NC1CCN(O)C1=O (centres undefined),-1.41% (inactive)
7,COc1ccc(S(=O)(=O)N(C)C)cc1NC(=O)CSc1ncccn1,-1.38% (inactive)
8,O=C(COc1ccccc1)N1CCN=C1SCc1cccc(F)c1,-1.66% (inactive)
9,CC(=O)/C(C)=N/O,6.05% (inactive)
10,CCO[C@H]1OC(C(=O)N2CCN(Cc3ccccc3)CC2)=C[C@@H](c2cn(C(C)=O)c3ccccc23)[C@@H]1CCCO,-8.17% (inactive)
11,C=C/C1=C/Cc2ccccc2[C@H](C[N+](=O)[O-])C(C(=O)OC)(C(=O)OC)C1,-2.03% (inactive)
12,NNC(=O)c1oc2nc(-c3ccccc3)cc(-c3ccco3)c2c1N,-5.28% (inactive)
13,S=C(NCCCc1cnc[nH]1)NCCCN(Cc1ccc(Cl)c(Cl)c1)c1ccc(Br)cn1,-6.2% (inactive)
14,Cc1cccc([C@H]2[C@@H]3C=CC[C@@H](C)[C@@H]3C(=O)N2Cc2ccccc2)c1,-2.93% (inactive)
15,CCN(CCn1cccn1)C(=O)CC1C(=O)NCCN1Cc1cccc(OC)c1OC (centres undefined),-3.26% (inactive)
16,O=[N+]([O-])c1ccc(N2CCNCC2)cc1NCc1cccnc1,-23.8% (inactive)
17,S=C(NNC(=S)NC1CC2C=CC1C2)NC1CC2C=CC1C2 (centres undefined),-8.67% (inactive)
18,COC(=O)N1C(/C=C/C=C/c2ccc(OC)cc2)=Cc2ccccc2C1CC(C)=O (centres undefined),-1.09% (inactive)
19,COc1ccc(C(=O)COC(=O)c2nn(C)c(=O)c3ccccc23)c(OC)c1,-26.1% (inactive)
20,COc1cccc(NC(=S)NCc2ccco2)c1,-7.84% (inactive)
